± gives the standard deviation of the averaged measurements.
Tests used:
Drosophila melanogaster [1] = assay: olfactory response index (dipstick assay) (fraction of flies (RI; 1 aversion, 0.5 indifferent, 0 attraction)); higher = stronger aversion to the odorant; conditions: odorant concentration: 1% v/v, male
Drosophila melanogaster [2] = assay: as above; conditions: odorant concentration: 1% v/v, female
[3] = genotype (tubulin-GAL4 x UAS-RNAi line; control = progenitor): A5
[4] = genotype (tubulin-GAL4 x UAS-RNAi line; control = progenitor): control
[5] = genotype (tubulin-GAL4 x UAS-RNAi line; control = progenitor): obp 18a
[6] = genotype (tubulin-GAL4 x UAS-RNAi line; control = progenitor): obp 22a
[7] = genotype (tubulin-GAL4 x UAS-RNAi line; control = progenitor): obp 28a
[8] = genotype (tubulin-GAL4 x UAS-RNAi line; control = progenitor): obp 56a
[9] = genotype (tubulin-GAL4 x UAS-RNAi line; control = progenitor): obp 56c
[10] = genotype (tubulin-GAL4 x UAS-RNAi line; control = progenitor): obp 56f
[11] = genotype (tubulin-GAL4 x UAS-RNAi line; control = progenitor): obp 57a
[12] = genotype (tubulin-GAL4 x UAS-RNAi line; control = progenitor): obp 57b
[13] = genotype (tubulin-GAL4 x UAS-RNAi line; control = progenitor): obp 58c
[14] = genotype (tubulin-GAL4 x UAS-RNAi line; control = progenitor): obp 59a
[15] = genotype (tubulin-GAL4 x UAS-RNAi line; control = progenitor): obp 83a
[16] = genotype (tubulin-GAL4 x UAS-RNAi line; control = progenitor): obp 83c
[17] = genotype (tubulin-GAL4 x UAS-RNAi line; control = progenitor): obp 93a
[18] = genotype (tubulin-GAL4 x UAS-RNAi line; control = progenitor): obp 99b
[19] = genotype (tubulin-GAL4 x UAS-RNAi line; control = progenitor): obp 56h

O=Cc1ccccc1 [benzaldehyde] gave an olfactory response index (Drosophila melanogaster [1]; [3]) of 0.725 ± 0.049, an olfactory response index (Drosophila melanogaster [1]; [4]) of 0.83 ± 0.13 and an olfactory response index (Drosophila melanogaster [1]; [5]) of 0.53 ± 0.1. The olfactory response index (Drosophila melanogaster [1]; [6]) was 0.467 ± 0.074, the olfactory response index (Drosophila melanogaster [1]; [7]) was 0.621 ± 0.14 and the olfactory response index (Drosophila melanogaster [1]; [8]) was 0.418 ± 0.068. It also gave an olfactory response index (Drosophila melanogaster [1]; [9]) of 0.522 ± 0.14, an olfactory response index (Drosophila melanogaster [1]; [10]) of 0.656 ± 0.11 and an olfactory response index (Drosophila melanogaster [1]; [11]) of 0.547 ± 0.17. For the same molecule, the olfactory response index (Drosophila melanogaster [1]; [12]) was 0.636 ± 0.024, the olfactory response index (Drosophila melanogaster [1]; [13]) was 0.702 ± 0.035 and the olfactory response index (Drosophila melanogaster [1]; [14]) was 0.739 ± 0.0092. It also gave an olfactory response index (Drosophila melanogaster [1]; [15]) of 0.591 ± 0.15, an olfactory response index (Drosophila melanogaster [1]; [16]) of 0.557 ± 0.023 and an olfactory response index (Drosophila melanogaster [1]; [17]) of 0.537 ± 0.042. It also gave an olfactory response index (Drosophila melanogaster [1]; [18]) of 0.299 ± 0.13, an olfactory response index (Drosophila melanogaster [1]; [19]) of 0.555 ± 0.12 and an olfactory response index (Drosophila melanogaster [2]; [3]) of 0.8108 ± 0.005. The olfactory response index (Drosophila melanogaster [2]; [4]) was 0.694 ± 0.053, the olfactory response index (Drosophila melanogaster [2]; [5]) was 0.534 ± 0.029 and the olfactory response index (Drosophila melanogaster [2]; [6]) was 0.708 ± 0.24. It also gave an olfactory response index (Drosophila melanogaster [2]; [7]) of 0.757 ± 0.076, an olfactory response index (Drosophila melanogaster [2]; [8]) of 0.683 ± 0.17 and an olfactory response index (Drosophila melanogaster [2]; [9]) of 0.645 ± 0.031. The olfactory response index (Drosophila melanogaster [2]; [10]) was 0.75 ± 0.058, the olfactory response index (Drosophila melanogaster [2]; [11]) was 0.839 ± 0.059 and the olfactory response index (Drosophila melanogaster [2]; [12]) was 0.748 ± 0.087. The olfactory response index (Drosophila melanogaster [2]; genotype (tubulin-GAL4 x UAS-RNAi line; control = progenitor): obp 58b) was 0.753 ± 0.048, the olfactory response index (Drosophila melanogaster [2]; [13]) was 0.795 ± 0.051 and the olfactory response index (Drosophila melanogaster [2]; [14]) was 0.863 ± 0.051. It also gave an olfactory response index (Drosophila melanogaster [2]; [15]) of 0.663 ± 0.16, an olfactory response index (Drosophila melanogaster [2]; [16]) of 0.797 ± 0.16 and an olfactory response index (Drosophila melanogaster [2]; [17]) of 0.738 ± 0.11. It also gave an olfactory response index (Drosophila melanogaster [2]; [18]) of 0.379 ± 0.16 and an olfactory response index (Drosophila melanogaster [2]; [19]) of 0.726 ± 0.091.
